Screens from PubChem BioAssay.
Rows were chosen to be rich in hits. Some 18% of all compounds tested hit in one or more screens of this group.
CtBP-E1A blk – blocks the CtBP interaction with E1A | AlphaScreen GST-E1A/His-CtBP binding, 1536-well; stronger effect = lower value | activity change, % (concentration not given with the values) | 0.49% of 340,000 active; in the data active = activity change below about -65%; inconclusive = mostly about -30% to -63%
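In 5 uL wells, 23 nL compound meets equimolar GST-E1A and His-CtBP (5X stock 125 nM each) for 2 h, 37 °C. Beads (5X, 50 ug/mL) then 1 h, 37 °C, dark.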
TDP1 inh – TDP1 (human) enzyme inhibition. 0.28% of 350,000 active. recombinant TDP1, AlphaScreen DNA substrate cleavage. Potency, µM (highest dose often 130 µM), for inactives: top-dose activity change, negative = inhibition, actives largely listed as inhibitors; note: potency is the fitted concentration of half-maximal effect; nearly all actives have a fitted effect of over 40% in size
Target sequence (Q9NUW8 whole entry, looked up): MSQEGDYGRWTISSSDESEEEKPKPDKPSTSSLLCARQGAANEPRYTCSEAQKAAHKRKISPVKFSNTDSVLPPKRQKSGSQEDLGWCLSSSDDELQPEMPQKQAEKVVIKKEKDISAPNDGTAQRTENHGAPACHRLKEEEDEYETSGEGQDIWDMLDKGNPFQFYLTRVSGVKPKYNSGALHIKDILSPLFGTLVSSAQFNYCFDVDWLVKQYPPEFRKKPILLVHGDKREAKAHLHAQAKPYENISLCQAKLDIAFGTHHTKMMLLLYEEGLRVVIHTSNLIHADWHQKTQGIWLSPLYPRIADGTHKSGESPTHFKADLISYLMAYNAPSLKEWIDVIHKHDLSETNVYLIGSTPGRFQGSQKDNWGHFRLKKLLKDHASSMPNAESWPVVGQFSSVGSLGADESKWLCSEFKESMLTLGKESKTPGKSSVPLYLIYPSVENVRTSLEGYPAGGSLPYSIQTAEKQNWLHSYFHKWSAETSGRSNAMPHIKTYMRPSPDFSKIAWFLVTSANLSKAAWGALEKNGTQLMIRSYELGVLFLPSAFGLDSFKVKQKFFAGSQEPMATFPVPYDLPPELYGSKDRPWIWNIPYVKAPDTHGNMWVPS
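Signal: AlphaScreen proximity between streptavidin donor and anti-FITC acceptor beads on intact substrate. Reaction: Tdp1 1 nM, substrate 15 nM final, 5 min RT after 15 min compound preincubation.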
TDP1 cell noCPT – qHTS for Inhibitors of human tyrosyl-DNA phosphodiesterase 1 (TDP1): qHTS in cells in absence of CPT; DT40 Tdp1-/- hTDP1 cells, no CPT, ATP luminescence, 48 h; Potency, µM (top dose mostly 46.2 µM), without a hit: top-dose activity change, negative = growth inhibition, actives largely listed as inhibitors; 15% of 420,000 active; AID 686978, 2013; note: potency is the fitted concentration of half-maximal effect; nearly all actives have a fitted effect of over 55% in size
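Chicken DT40 Tdp1-/- cells complemented with human TDP1, screened without camptothecin (DMSO vehicle only), 400 cells/well. Compounds pin-transferred, cells incubated at 37 °C for at least 48 hr. Growth read as ATP-dependent luminescence (CellTiter-Glo, 30 min at RT).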
Six1-Eya2 inh – blocks human Six1 binding to Eya2 | AlphaScreen GST-Six1/His-Eya2 binding, biochemical; stronger effect = lower value | activity change, % (no concentration beside the values) | 0.56% of 360,000 active | AID 651725; in the data active = activity change below about -65%; inconclusive = mostly about -30% to -63%
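GST-Six1 + His-Eya2 (5X stock: 250/500 nM); Tris pH 8.0, 300 mM NaCl, 0.05% BSA, 0.02% Tween 20; GSH donor/Ni acceptor beads; 1 h 37 °C dark; AlphaScreen readout.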
DT40 TDP1 CPT – DT40-hTDP1 cell growth loss with CPT; chicken DT40 Tdp1-/-;hTDP1 cells + 20 nM CPT, ATP luminescence, 48 h; 12% of 420,000 active; Potency, µM (doses to about 46.2 µM), for the others: at the top dose activity change, negative = growth inhibition, most hits filed as inhibitors; note: potency is the fitted concentration of half-maximal effect; nearly all actives have a fitted effect of over 55% in size
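Chicken DT40 Tdp1-/- cells stably complemented with human TDP1 were seeded at 400 cells/well in medium containing 20 nM camptothecin, exposed to pin-transferred compounds, and grown at 37 °C for at least 48 hr. Viability was read as ATP luminescence.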
IL1B secr inh – inhibitors of inflammasome signaling (IL-1 beta secretion); THP-1 LPS/ATP IL-1B secretion, AlphaLISA, 16 h; stronger effect = lower value; activity change, % at 57.5 µM; 4.7% of 360,000 active; AID 743279; in the data active = activity change below about -50%; inconclusive = mostly about -30% to -49%
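THP-1 cells pretreated 1 hr with compounds (up to 57.5 uM final), then stimulated with LPS (250 ng/mL final) plus ATP (1.25 mM final); secreted IL-1B measured by AlphaLISA after 16 hr, decreased signal indicating inhibition.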
* hit, by the source's call; ? = inconclusive; . = no result given; [ ] = another dose, or the depositor's remark. Unless noted, calls come from the whole dose curve; as a rule, active = well fitted curve in the direction sought with a large enough effect; inconclusive = small, poorly fitted or top-dose-only effect, or another doubt; inactive = no such curve, though single readings can be large; an effect the other way counts as inactive or inconclusive. % is set by controls: 0 for no effect and ±100 for the full control effect.

SMILES | CtBP-E1A blk | TDP1 inh | TDP1 cell noCPT | Six1-Eya2 inh | DT40 TDP1 CPT | IL1B secr inh
O=S(=O)(c1ccc(Cl)cc1)c1nnn2c1nc(NC1CCCCC1)c1sccc12 | . | 2.6% | ? | . | ? | .
CC(=O)N1CCc2cc(C(=O)CN3CCCCC3)ccc21 | 0.8 | 1.2% | -2.6% | -0.1 | -2.1% | -2.4
CC(Sc1nc2ccccc2s1)C(=O)NC1CCCc2ccccc21 (stereo not drawn) | 3.3 | 1.4% | 23.1µM* | 10.2 | ? | ?
CC1CCN(CCCNC(=O)Cn2ncc3c([nH]c4ccccc43)c2=O)CC1 | -11.6 | 2.3% | 14.0% | -0.7 | -2.8% | 0.0
Cc1[nH]nc(Nc2ccc(C(C)C)cc2)c1[N+](=O)[O-] | ? | . | ? | -6.0 | 8.4% | -51.4*
O=C(COC(=O)c1ccccc1OCCOc1ccccc1)Nc1ccccc1Br | . | . | -19.5% | . | -11.8% | .
COCCN(Cc1ccccc1)C(=O)Cc1ccc(OC)c(S(=O)(=O)N2CCOCC2)c1 | 8.5 | 0.2% | ? | -0.1 | -27.1% | 6.7
Cn1ccc2c(-c3ccc(CO)cc3)cc3c(c21)C1CCC3C1 (stereo not drawn) | -14.1 | . | ? | -24.3 | 18.4µM* | 38.3
CC(C)C(NC(=O)C12CC3CC(CC(C3)C1)C2)C(=O)N/N=C/C1=C(N2CCOCC2)C(=C\c2ccc([N+](=O)[O-])cc2)/CC1 (stereo not drawn) | -17.9 | 8.2% | -23.7% | -3.3 | -22.2% | -5.7
Cc1cccn2c(=O)c(/C=C(\C#N)C(N)=O)c(N3CCN(Cc4ccc5c(c4)OCO5)CC3)nc12 | 1.1 | 7.9% | ? | -26.4 | ? | -51.4*
COc1ccc(NC(=O)Cn2c(=O)n(C(C)C)c(=O)c3oc4ccccc4c32)cc1Cl | . | 2.6% | 16.4µM* | . | ? | .
CCOc1ccccc1O[C@H](c1ccccc1)[C@H]1CNCCO1 | -0.7 | . | 18.8µM* | 4.2 | 29.9µM* | -19.3
Cc1cc(C(=O)CSc2nc3ccccc3n2C)c(C)n1C | -18.0 | 6.6% | ? | -8.7 | ? | -28.3
Cc1cc(C)c(S(=O)(=O)Nc2ccc(O)cc2)cc1C | 1.6 | -0.5% | 20.6µM* | -2.9 | ? | 0.0
O=C(NCc1ccccc1)C(c1ccccc1F)n1c(=O)c(-c2cc3ccccc3[nH]2)nc2ccccc21 (stereo not drawn) | 21.3 | . | ? | 45.0 | ? | 67.7
C[C@@H](O)CNC(=O)c1[nH]cnc1C(=O)Nc1ccc(CNC(=O)OC(C)(C)C)cc1 | -14.4 | . | ? | -3.9 | ? | 0.0
CCOc1ccc2c(c1)c(C(C)=O)c(C)n2-c1ccccc1 | -0.3 | 7.8% | -7.0% | -1.3 | -10.3% | -8.6
Cc1cc(C)c(S(=O)(=O)Cc2ccccc2)c(OC(C)C)n1 | 7.6 | . | -11.7% | 4.1 | -27.8% | 11.6
O=c1[nH]c(NCCO)nc2c1C1(CCCCC1)Cc1ccccc1-2 | 1.1 | 9.3% | ? | 0.2 | ? | 0.0
CC1CCc2[nH]c3ccc(C(=O)N(C)CC(=O)Nc4ccccc4Cl)cc3c2C1 (stereo not drawn) | -6.6 | -7.5%[0.505 µM] | 14.6µM* | -20.7 | ? | -24.0
Cn1cnc([N+](=O)[O-])c1S(=O)(=O)c1ccc(Cl)cc1 | 2.4 | -5.3% | 2.91µM* | 5.5 | 1.16µM* | -137.9*
CC(C)C(=O)N1CCC2(CC1)Oc1ccc(F)cc1C(=O)C21CC(c2ccc(Cl)cc2)=NO1 (stereo not drawn) | -6.6 | 5.9% | ? | -1.3 | ? | -67.4*
C=CCOC(=O)C1=C(C)N=C2SCCC(=O)N2C1/C=C/c1ccccc1 (stereo not drawn) | . | 4.3% | ? | -5.5 | ? | -1.5
O=C1c2ccccc2C(=O)C1c1ccc2ccccc2n1 | 1.1 | -3.3% | 25.9µM* | -1.8 | 6.31µM* | -2.6
O=C(NC(=S)Nc1ccc2oc(-c3cccnc3)nc2c1)c1cccc(Cl)c1 | -7.2 | 3.1% | ? | 18.8 | 16.4µM* | -1.4
SMILES | CtBP-E1A blk | TDP1 inh | TDP1 cell noCPT | Six1-Eya2 inh | DT40 TDP1 CPT | IL1B secr inh
CCCCN(C=O)c1c(CC)nc2c(OCCn3cccc3)cccn12 | -0.3 | . | 23.1µM* | -15.1 | ? | -10.1
Cc1ccc2nc(-c3cc(NC(=O)/C=C/c4ccccc4)ccc3Cl)oc2c1 | . | 2.2%[12.3 µM] | 16.4µM* | . | 23.1µM* | .
COc1ccc(C(=O)/C=C/Nc2ccc(S(=O)(=O)Nc3cccc(C(C)=O)c3)cc2)cc1 | -10.4 | 1.8% | 23.1µM* | -13.0 | ? | -8.2
Cc1ccc(OCc2nc(-c3ccc(C(=O)NCc4ccc(OC(C)C)cc4)cc3)oc2C)cc1 | . | 2.8% | 20.6µM* | . | ? | .
Cc1ccc(-c2noc(C3CCCN(C(=O)c4c(F)cccc4F)C3)n2)cc1 (stereo not drawn) | 8.7 | 3.8% | 20.6µM* | -1.3 | ? | -17.0
O=C(C1=C(O)C(=O)N(c2nc3ccc(Cl)cc3s2)C1c1ccco1)c1ccco1 (stereo not drawn) | -11.8 | -1.6% | 2.31µM* | -25.9 | ? | 63.2
COc1ccc(CCC(=O)N(c2nnc(-c3cccnc3)s2)C(C)C)cc1 | 1.0 | 5.1% | ? | 9.4 | -28.0% | 0.0
COc1cc(C(=O)NCc2ccc3c(c2)CCN3C(=O)c2ccc(Cl)cc2)cc(OC)c1OC | . | 3.4% | 14.6µM* | . | 23.1µM* | .
CC(=O)c1cccc(S(=O)(=O)NC2CCSc3ccccc32)c1 (stereo not drawn) | 0.1 | 12.0% | 11.6µM* | -1.2 | ? | 35.7
CCOc1ccc(/C=C/C(O)=C2/C(=O)NC3(C)CC2c2ccccc2O3)cc1OC (stereo not drawn) | 12.0 | 3.7% | 3.66µM* | 1.5 | 5.17µM* | -20.4
COc1ccc([C@H]2CC(=O)C=C(c3ccnc4ccc(Cl)cc34)C2)cc1 | -10.0 | 2.3% | 9.2µM* | -4.5 | 8.2µM* | -11.9
Cc1ccc(NC(=O)CN(C)C(=O)c2ccc3[nH]c4c(c3c2)CC(C)CC4)cc1 (stereo not drawn) | -1.2 | 7.6% | -36.8% | -22.6 | ? | -50.9*
CCCCOc1ccc(C2=NNC(=O)CC2)cc1 | -15.2 | 2.3% | -4.0% | -21.6 | -23.9% | -19.7
COc1ccccc1NC(=O)CSc1nc2[nH]ncc2c(=O)[nH]1 | 1.8 | -0.2% | -6.7% | -7.8 | -10.0% | 22.5
COC(=O)c1ccc(CN2CCCC(C(=O)Nc3cccc(-n4cccn4)c3)C2)cc1 (stereo not drawn) | -8.7 | 4.9% | ? | -13.9 | ? | 17.5
CC(C)CCN(CCC(C)C)C(CO)(CO)CO | -1.6 | -3.7% | ? | -3.3 | 0.1% | -17.1
C=C(C)CN(CC)C(=O)CC1C(=O)NCCN1Cc1c(F)cccc1Cl (stereo not drawn) | . | 0.0% | -16.9% | -0.6 | 3.5% | 9.7
Cc1ccc(CNC(=O)C2CC(c3cccc(F)c3)=NO2)cc1 (stereo not drawn) | . | -3.5% | -11.6% | -1.0 | 0.0% | 12.1
Nc1cccc(-n2nncc2-c2ccc(Cl)cc2)c1 | . | 4.2% | . | . | . | .
Cc1ccc(-c2cccc(=O)o2)cc1 | -1.7 | . | -2.8% | 5.1 | -4.1% | -19.1
